SNCA expr inhib = inhibitors of alpha-synuclein (SNCA) gene expression. HEK-293 SNCA-luciferase knock-in, luminescence, 24 h. Potency, µM (titrated, usually from 57.2 µM), for the others: at the top dose activity change, negative = inhibition, actives largely listed as inhibitors. actives 0.17% (n = 140,000). AID 1671194;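 also: plate controls were DMSO cells for no effect and cell-free wells for full effect; nearly all actives have a fitted effect of over 45% in size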
Luciferase inh = inhibitors of firefly (Photinus pyralis) luciferase | actives 2.5% (n = 76,000) | Potency, µM (highest dose often 115 µM), hits mostly inhibitors | P08659 | AID 1347043 | purified P. pyralis luciferase, luminescence, biochemical; also: nearly all actives have a fitted effect of over 65% in size
Target sequence (P08659 whole entry, looked up): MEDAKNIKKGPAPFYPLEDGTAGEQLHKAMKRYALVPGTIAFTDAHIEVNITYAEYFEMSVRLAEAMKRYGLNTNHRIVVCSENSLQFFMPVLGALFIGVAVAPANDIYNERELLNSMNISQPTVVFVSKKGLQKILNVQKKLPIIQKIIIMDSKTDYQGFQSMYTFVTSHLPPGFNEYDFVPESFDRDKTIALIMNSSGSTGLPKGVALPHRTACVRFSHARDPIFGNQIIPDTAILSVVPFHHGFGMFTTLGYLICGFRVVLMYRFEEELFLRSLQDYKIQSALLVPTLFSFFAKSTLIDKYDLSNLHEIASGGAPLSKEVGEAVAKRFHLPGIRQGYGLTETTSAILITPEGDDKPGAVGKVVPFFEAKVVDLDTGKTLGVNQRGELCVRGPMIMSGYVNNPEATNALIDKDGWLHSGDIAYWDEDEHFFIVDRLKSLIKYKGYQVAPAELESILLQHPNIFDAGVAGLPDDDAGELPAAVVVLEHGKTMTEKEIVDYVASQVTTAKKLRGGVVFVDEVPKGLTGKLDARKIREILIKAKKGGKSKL
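Inhibitors were tested against purified firefly luciferase in a biochemical, low-substrate format (both substrates at 10uM) and luminescence measured with a CCD imager.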
HEK293 tox = cytotoxic compounds in HEK 293 cells. Potency, µM (series often up to 115 µM), inactives show at the top dose activity change, negative = cytotoxicity, most hits filed as inhibitors. actives 6.6% (n = 94,000). HEK 293 viability, ATP luminescence (CellTiter-Glo), 48-72 h; also: nearly all actives have a fitted effect of over 60% in size
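Cytotoxicity was scored by loss of ATP-coupled luminescence (CellTiter-Glo) in HEK 293 cells. Compound treatment ran 48 or 72 hr at 37 degree Celsius, 5% CO2, 95% humidity.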
HEK293 viab = counter-screen for SNCA expression inhibitors: cell viability | HEK-293-SNCA-luc viability, GF-AFC fluorescence, 24 h | actives 0.12% (n = 150,000) | AID 1671193 | Potency, µM (titrated, usually from 57.1 µM), for the others: at the top dose activity change, negative = cytotoxicity, actives largely listed as cytotoxic;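 also: 0% = DMSO-treated cells and -100% = medium-only wells without cells; nearly all actives have a fitted effect of over 30% in size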
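HEK-293-SNCA-luc cells (1500/well) plated 24 h, then exposed 24 h to a dilution series; GF-AFC added 30 min at 37C, fluorescence 405/540 nm; normalised to medium-only and DMSO wells, Hill fit.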
NPR1 antag = blocks ANP-stimulated signaling of human Npr1 receptor; P16066; HEK293 hNpr1 GloSensor cGMP, ANP-stimulated luminescence; Potency, µM (highest dose often 46.3 µM), without a hit: top-dose activity change, negative = inhibition, actives largely listed as inhibitors; actives 1.6% (n = 76,000); calls by dose curve; also: nearly all actives have a fitted effect of over 60% in size
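Compound pre-incubated 30 min at room temperature on GloSensor-loaded HEK293 cells stably carrying hNpr1 and the pGS-40F cGMP biosensor. Stimulation uses hNppA at 0.1 nM final; luminescence is taken at baseline and 20 min post-agonist.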
3T3 cytotox = cytotoxic compounds in NIH 3T3 cells; NIH 3T3 viability, CellTiter-Glo ATP luminescence, 48-72 h; Potency, µM (doses to about 96.7 µM), for inactives: at the highest dose activity change, negative = cytotoxicity, most hits filed as inhibitors; actives 4.3% (n = 94,000); AID 1345082; also: nearly all actives have a fitted effect of over 55% in size
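Mouse fibroblast NIH 3T3 cells, 400 per well, received compound via pintool and were incubated for 48 or 72 hr prior to CellTiter-Glo ATP luminescence measurement.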
Active calls of the source: *; i = inactive; ? = inconclusive; / = no result given; [ ] = dose if it differs, or a comment. Only some compounds are listed: those with a hit (about 7.2% of all), similar ones and a draw of the others. Unless noted, calls follow the shape of the dose curve; as a rule, active = well fitted curve in the direction sought with a large enough effect; inconclusive = small, poorly fitted or top-dose-only effect, or another doubt; inactive = no such curve, though single readings can be large; an effect the other way counts as inactive or inconclusive. Unless noted, % is scaled to controls: 0 for no effect and ±100 for the full control effect; potency is read from the fitted curve at half-maximal effect.

SMILES | SNCA expr inhib | Luciferase inh | HEK293 tox | HEK293 viab | NPR1 antag | 3T3 cytotox
Cc1cccc(CN2CCc3nc(C(=O)NCc4ccccc4)oc3CC2)c1 | -10%[87.6 µM] | i | ? | -5%[87.6 µM] | -27%[70.6 µM] | ?
COCCCNC(=O)[C@@H]1Cc2cn(Cc3cc(C)on3)c3cccc(c23)[C@H](CC(C)C)N1 | 7% | i | 35µM* | -11% | 8% | ?
Cc1ccc(-n2c(C3CCN(C(=O)Cc4ccc(F)cc4)CC3)n[nH]c2=O)cc1 | -9% | i | -1% | -5% | -22% | ?
Cc1nn(-c2ccccc2)c2c1C(C(C)C)N(C1CCCN(C(=O)C(C)(C)C)C1)C2=O (stereo unspecified) | / | / | ? | / | / | -5%
CC(C)(C)C(=O)N1CCCC(c2nn(-c3cccc(Cl)c3)c(=O)[nH]2)C1 (stereo unspecified) | 69% | i | ? | -6% | -1% | ?
COc1ccccc1Nc1ccnc(N2CCN(C(=O)c3ccc(F)cc3)CC2)n1 | -15% | / | 50µM* | -12% | / | 22µM*
COc1ccccc1CN1CCCC(c2nn(-c3ccc(Cl)cc3)c(=O)[nH]2)C1 (stereo unspecified) | 16% | i | ? | -9% | 21% | ?
COc1cccc(-c2ccc(C(=O)NCCN[S+](=O)([O-])c3cccc(C(F)(F)F)c3)cc2)c1 | / | / | 32µM* | / | / | ?
Cc1ccc(C(=O)N2CCC(n3cc(-c4nc(C(C)C)no4)nn3)CC2)s1 | -2% | i | ? | -2% | 0% | -21%
Cc1ccc(C2NC(=O)N(CC(=O)Nc3ccc(Br)c(C)c3)C3=C2C(=O)OC3)cc1 (stereo unspecified) | ? | i | ? | -22% | ? | 35µM*
CNC(=O)CCn1ncc2cc(OC3CCc4cccc(-c5ccc(OC)cc5)c43)ccc21 (stereo unspecified) | ? | i | 79µM* | ? | -19%[70.6 µM] | 50µM*
COCCOCC(=O)N1CCC2(CC1)C(OC)CN2c1cccc(F)c1 (stereo unspecified) | -4% | i | ? | -3% | 5% | i
Cn1cc(CN2C[C@H](C(=O)Nc3nccs3)C[C@H]2c2cccc(C(F)(F)F)c2)cn1 | -25%[87.6 µM] | i | ? | -7%[87.6 µM] | 1%[70.6 µM] | ?
CCOCCCNC(=O)c1ccccc1-c1ccc(OC)nn1 | / | / | 3%[172 µM] | / | / | -9%[138 µM]
Cc1ccc(-n2c(=O)c3c4c(sc3n(Cc3ccccc3F)c2=O)CCC4)cc1C | 28µM* | / | / | 0% | / | /
O=C(NC1CC1)c1ccccc1OC1CN(Cc2cccc(F)c2)C1 | 1% | i | ? | 7% | -8% | -28%
COc1ccc(-c2cc3ccc(O)c(CN4CCCC4)c3oc2=O)cc1 | 62% | / | / | ? | / | /
CN1CCN(Cc2ccc(Nc3cnc4ccc(-n5ccnc5)nn34)cc2)CC1 | -15%[87.6 µM] | ? | 50µM* | -21%[87.6 µM] | -1%[70.6 µM] | ?
CNC(=O)c1cc(C2CC2)nc2onc(C3CCN(C(=O)C4CCCC4)C3)c12 (stereo unspecified) | / | / | -23% | / | / | ?
CC1(C(=O)N2CCOc3c(O)cc(-c4cccc(Cl)c4)cc3C2)CCCO1 (stereo unspecified) | 6% | i | 45µM* | -8% | -23% | ?
O=C(Cc1c(F)cccc1Cl)N1CCC(c2noc(COc3ccc(F)cc3)n2)CC1 | -8% | i | 89µM* | -1% | ? | ?
CCS(=O)(=O)N1CCC(c2noc(COc3ccc(F)cc3)n2)C1 (stereo unspecified) | 4% | i | ? | 8% | -4% | -8%
CC(C)CNC(=O)c1cn2cc(-c3ccccc3)sc2n1 | -4%[87.6 µM] | / | 71µM* | -10%[87.6 µM] | / | ?
O=C1NCc2ccccc2CC12CCN(Cc1ccc(Oc3ccccc3)cc1)C2 (stereo unspecified) | ? | / | ? | -19% | / | 32µM*
O=C(CCc1ccccc1)N1CC[C@H]2COC(=O)N2c2cc(F)ccc2C1 | ? | i | -23%[172 µM] | -7%[87.6 µM] | 2%[70.6 µM] | -7%[174 µM]
SMILES | SNCA expr inhib | Luciferase inh | HEK293 tox | HEK293 viab | NPR1 antag | 3T3 cytotox
CCOC(=O)C1CCCN(C(=O)c2nc3sccn3c2-c2cccc(C#N)c2)C1 (stereo unspecified) | 31% | / | ? | -3% | / | -23%
COc1ccc(C(=O)N2CCC(Oc3ccc(-c4noc(-c5ccccc5)n4)cc3)C2)cn1 (stereo unspecified) | -16% | ? | -25% | -4% | 11µM* | -22%
CCn1ncc(N2CCCC(CC(=O)N3CCN(c4ccccn4)CC3)C2)cc1=O (stereo unspecified) | 29% | i | ? | 13% | 0% | -16%
CC(C)NC(=O)N1CCC2(CC1)CN(C(=O)Cc1csc(N)n1)Cc1ccccc1O2 | -13% | / | -4% | 4% | / | -1%
O=C(CCn1cnnn1)N1CCC2(CC1)Nc1ccccc1NC2=O | 6% | i | i | 0% | 4% | 5%
O=C(C1CCCO1)N1CCc2c(n(Cc3ccccc3)n(-c3ccccc3)c2=O)C1 (stereo unspecified) | 13%[87.6 µM] | i | -6%[172 µM] | 1%[87.6 µM] | 2%[70.6 µM] | 32µM*
O=C(CC1CCCN(c2cnn(CC3CC3)c(=O)c2)C1)N1CCN(c2ccccc2)CC1 (stereo unspecified) | -35% | i | 50µM* | -6% | ? | ?
O=[S+]([O-])(NC1CCN(Cc2cccc(-c3cccs3)c2)CC1)c1ccccc1 | -1% | / | 45µM* | -5%[12.5 µM] | / | 40µM*
O=C(c1nnc(COc2ccc(OC(F)(F)F)cc2)n1-c1ccccc1)N1CCC[C@@H]1C(c1ccccc1)c1ccccc1 | ? | i | ? | -20% | 4% | 4.5µM*
Cc1nn2c(c1-c1ccccc1OCc1ccccc1)N(C(=O)Cc1ccccc1)CCC2 | ? | i | 79µM* | ? | ? | 45µM*
CN1[C@@H](CCC(=O)N2CCC(O)CC2)CNC(=O)[C@@H]2[C@H]1CCN2Cc1ccc(O)cc1 | -26%[87.6 µM] | i | i | -12%[87.6 µM] | 5%[70.6 µM] | i
CN1CCN(CCNC(=O)c2ccc(-c3ccc(N4CCCCCC4)nc3)cc2)CC1 | 23% | i | 25µM* | -17% | -17% | 14µM*

Screens deposited in PubChem BioAssay by National Center for Advancing Translational Sciences (NCATS).
